Test results published in PubChem BioAssay (NCATS).
Results filed as inconclusive are left out. Unmarked numbers belong to inactive results. The source made the active and inactive calls. The call rests on the fitted dose curve; in most records, active means well fitted curve in the direction sought with a large enough effect; inconclusive means small, poorly fitted or top-dose-only effect, or another doubt; inactive means no such curve, though single readings can be large; an effect the other way counts as inactive or inconclusive.

Tests used:
[1] = BET inhibitor-based combinations targeting novel dependencies in MECOM-rearranged (r) AML: SET-2 cell line (AID 2202231); settings: SET-2 AML cells viability, CellTiter-Glo luminescence, 48 h; viability: active compounds read low, concentration not given here; further: nearly all actives have a fitted effect of over 35% in size;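 on viability: plate controls were DMSO treated cells for no effect and wells without cells for full effect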
Summary of the method: (§1)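 Cells were plated at 500 per well and exposed to an 11-point dose series of each drug for 48 hr. Viability was measured by CellTiter-Glo luminescence, normalized to DMSO and empty-well controls, and summarized as AUC and per-cell-line Z-AUC.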

[2] = BET inhibitor-based combinations targeting novel dependencies in MECOM-rearranged (r) AML: OCI-AML3 cell line (AID 2202232); settings: CellTiter-Glo luminescence, 48 h; Potency: OCI-AML3 viability; series mostly up to 46 µM; further: nearly all actives have a fitted effect of over 35% in size
Summary of the method: as §1

[3] = BET inhibitor-based combinations targeting novel dependencies in MECOM-rearranged (r) AML: MV-4-11 cell line (AID 2202233); settings: MV-4-11 AML viability, CellTiter-Glo luminescence, 48 h; series mostly up to 46 µM; further: nearly all actives have a fitted effect of over 45% in size
Summary of the method: (§2)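 Activity is given as area under the curve and as Z-AUC, mean-centred within each cell line. It comes from 11-point dose curves normalized to DMSO and empty wells. CellTiter-Glo luminescence was read after 48 hr drug exposure of 500 cells/well.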

[4] = BET inhibitor-based combinations targeting novel dependencies in MECOM-rearranged (r) AML: HNT-34 cell line (AID 2202234); settings: HNT-34 AML viability, CellTiter-Glo luminescence, 48 h; series mostly up to 46 µM; further: nearly all actives have a fitted effect of over 35% in size
Summary of the method: as §2

[5] = BET inhibitor-based combinations targeting novel dependencies in MECOM-rearranged (r) AML: UCSD-AML1 cell line (AID 2202235); settings: UCSD-AML1 AML cells viability, CellTiter-Glo, 48 h; series mostly up to 46 µM; further: nearly all actives have a fitted effect of over 40% in size
Summary of the method: as §2

[6] = BET inhibitor-based combinations targeting novel dependencies in MECOM-rearranged (r) AML: AML-191 cell line (AID 2202236; further: nearly all actives have a fitted effect of over 35% in size); settings: AML-191 viability, CellTiter-Glo luminescence, 48 h; series mostly up to 46 µM
Summary of the method: as §1

[7] = BET inhibitor-based combinations targeting novel dependencies in MECOM-rearranged (r) AML: AML-194 cell line (AID 2202237; further: nearly all actives have a fitted effect of over 40% in size); settings: AML-194 (MECOM-r AML) viability, CellTiter-Glo, 48 h; series mostly up to 46 µM
Summary of the method: as §1
Potency means the concentration at half of the fitted maximal effect.

**Q.** Which Potency [1] does the source give for `COc1cc2c(cc1O)CCN[C@]21CS[C@@H]2c3c(OC(C)=O)c(C)c4c(c3[C@H](COC1=O)N1[C@@H]2[C@H]2c3c(cc(C)c(OC)c3O)C[C@@H]([C@@H]1O)N2C)OCO4` here?
**A.** 9.6 nM (active)

**Q.** And the Potency [2]?
**A.** 9.6 nM (active)

**Q.** What about the Potency [3] of the same compound?
**A.** 4.3 nM (active)

**Q.** What about the Potency [4] of the same compound?
**A.** 8.5 nM (active)

**Q.** What about the Potency [5] of the same compound?
**A.** 9.6 nM (active)

**Q.** And the Potency [6]?
**A.** 9.6 nM (active)

**Q.** With `O=C(/C=C/c1ccc2ccc(C(F)(F)F)cc2n1)c1ccncc1` as the compound, how does the Potency [1] read?
**A.** 2630 nM (active)

**Q.** What about the Potency [2] of the same compound?
**A.** 1860 nM (active)

**Q.** What about the Potency [3] of the same compound?
**A.** 1050 nM (active)

**Q.** And the Potency [4]?
**A.** 1320 nM (active)

**Q.** What about the Potency [5] of the same compound?
**A.** 1660 nM (active)

**Q.** And the Potency [6]?
**A.** 1860 nM (active)

**Q.** What about the Potency [7] of the same compound?
**A.** 2.35 µM (active)

**Q.** Which Potency [1] does the source give for `CN1CCC(c2c(O)cc(O)c3c(=O)cc(-c4ccccc4Cl)oc23)C1CO` (configuration not stated) here?
**A.** 1320 nM (active)

**Q.** What about the Potency [2] of the same compound?
**A.** 742 nM (active)

**Q.** What about the Potency [3] of the same compound?
**A.** 934 nM (active)

**Q.** What about the Potency [4] of the same compound?
**A.** 833 nM (active)

**Q.** And the Potency [5]?
**A.** 1050 nM (active)

**Q.** And the Potency [6]?
**A.** 662 nM (active)

**Q.** What about the Potency [7] of the same compound?
**A.** 1.05 µM (active)

**Q.** What does the source list for `CCS(=O)(=O)Nc1ccc(Oc2ccc(F)cc2F)c(-c2cn(C)c(=O)c3[nH]ccc23)c1`?
**A.** Potency [1]: 52.5 nM (active); Potency [2]: 11.8 nM (active); Potency [3]: 8.3 nM (active); Potency [4]: 74.2 nM (active); Potency [5]: 132 nM (active); Potency [6]: 74.2 nM (active); Potency [7]: 0.0833 µM (active)

**Q.** What does the source list for `CC(=O)Nc1ccc(O)cc1`?
**A.** viability [1]: 94.1%; Potency [2]: inactive; Potency [3]: inactive; Potency [4]: inactive; Potency [5]: inactive; Potency [6]: inactive; Potency [7]: inactive

**Q.** For `CC(=O)N[C@H]1[C@H](O[C@@H]2c3ccc(c(Cl)c3)Oc3cc4cc(c3O[C@@H]3O[C@H](CO)[C@@H](O)[C@H](O)[C@H]3NC(=O)CCCCCCCC(C)C)Oc3ccc(cc3Cl)C[C@H]3NC(=O)[C@H](N)c5ccc(O)c(c5)Oc5cc(O)cc(c5)[C@H](NC3=O)C(=O)N[C@H]4C(=O)N[C@H]3C(=O)N[C@@H]2C(=O)N[C@@H](C(=O)O)c2cc(O)cc(O[C@H]4O[C@H](CO)[C@@H](O)[C@H](O)[C@@H]4O)c2-c2cc3ccc2O)O[C@H](CO)[C@@H](O)[C@@H]1O`, which viability [1] is on record?
**A.** 113%

**Q.** What about the Potency [2] of the same compound?
**A.** inactive

**Q.** What about the Potency [3] of the same compound?
**A.** inactive

**Q.** What about the Potency [4] of the same compound?
**A.** inactive

**Q.** What about the Potency [5] of the same compound?
**A.** inactive

**Q.** What about the Potency [6] of the same compound?
**A.** inactive

**Q.** And the Potency [7]?
**A.** inactive

**Q.** For `CC(C)(O)[C@H]1CC[C@@](C)([C@H]2[C@@H](O)C[C@@]3(C)[C@@H]4C[C@H](O[C@@H]5O[C@H](CO)[C@@H](O)[C@H](O)[C@H]5O)[C@H]5C(C)(C)[C@@H](O[C@@H]6OC[C@@H](O)[C@H](O)[C@H]6O)CC[C@@]56C[C@@]46CC[C@]23C)O1`, which viability [1] is on record?
**A.** 118%

**Q.** And the Potency [2]?
**A.** inactive

**Q.** And the Potency [3]?
**A.** inactive

**Q.** What about the Potency [4] of the same compound?
**A.** inactive

**Q.** What about the Potency [5] of the same compound?
**A.** inactive

**Q.** What about the Potency [6] of the same compound?
**A.** inactive

**Q.** And the Potency [7]?
**A.** inactive

**Q.** With `CN1C/C=C/CCOc2cccc(c2)-c2ccnc(n2)Nc2cccc(c2)C1` as the compound, how does the Potency [1] read?
**A.** 118 nM (active)

**Q.** What about the Potency [2] of the same compound?
**A.** 468 nM (active)

**Q.** And the Potency [3]?
**A.** 417 nM (active)

**Q.** And the Potency [4]?
**A.** 417 nM (active)

**Q.** And the Potency [5]?
**A.** 148 nM (active)

**Q.** What about the Potency [6] of the same compound?
**A.** 296 nM (active)

**Q.** What about the Potency [7] of the same compound?
**A.** 0.372 µM (active)

**Q.** What does the source list for `COC(=O)c1ccc([C@H]2c3[nH]c4ccccc4c3C[C@H](C(=O)OC)N2C(=O)CCl)cc1`?
**A.** Potency [1]: 93.4 nM (active); Potency [2]: 105 nM (active); Potency [3]: 833 nM (active); Potency [4]: 93.4 nM (active); Potency [5]: 166 nM (active); Potency [6]: 132 nM (active); Potency [7]: 0.105 µM (active)

**Q.** What does the source list for `CCN(CC)CCNC(=O)c1c(C)[nH]c(/C=C2/C(=O)Nc3ccc(-c4csc(-c5ccccc5)n4)cc32)c1C`?
**A.** Potency [1]: 9340 nM (active); Potency [2]: 18600 nM (active); Potency [3]: 1180 nM (active); Potency [4]: 26300 nM (active); Potency [5]: 9340 nM (active); Potency [6]: 7420 nM (active); Potency [7]: 7.42 µM (active)

**Q.** What does the source list for `Cn1cc(CNCC2CCN(c3ncc(C(=O)NO)cn3)CC2)c2ccccc21`?
**A.** Potency [1]: 148 nM (active); Potency [2]: 118 nM (active); Potency [3]: 83.3 nM (active); Potency [4]: 118 nM (active); Potency [5]: 105 nM (active); Potency [6]: 148 nM (active); Potency [7]: 0.332 µM (active)

**Q.** Which results are given for `CC1(C(=O)O)CCC2(C)CCC3(C)C(=CC(=O)C4C5(C)CCC(OC6OC(C(=O)O)C(O)C(O)C6OC6OC(C(=O)O)C(O)C(O)C6O)C(C)(C)C5CCC43C)C2C1` (configuration not stated)?
**A.** viability [1]: 124%; Potency [2]: inactive; Potency [3]: inactive; Potency [4]: inactive; Potency [5]: inactive; Potency [6]: inactive; Potency [7]: inactive

**Q.** With `CN1N=C(N)c2cn([C@@H]3O[C@H](COP(=O)(O)O)[C@@H](O)[C@@H]3O)c3ncnc1c23` as the compound, how does the Potency [1] read?
**A.** 2630 nM (active)

**Q.** And the Potency [2]?
**A.** 1320 nM (active)

**Q.** And the Potency [3]?
**A.** 525 nM (active)

**Q.** And the Potency [4]?
**A.** 468 nM (active)

**Q.** What about the Potency [5] of the same compound?
**A.** 1180 nM (active)

**Q.** And the Potency [6]?
**A.** 2350 nM (active)

**Q.** What about the Potency [7] of the same compound?
**A.** 1.66 µM (active)

**Q.** For `CC(/C=C1\SC(=S)N(CC(=O)O)C1=O)=C\c1ccccc1`, which viability [1] is on record?
**A.** 113%

**Q.** What about the Potency [2] of the same compound?
**A.** inactive

**Q.** What about the Potency [3] of the same compound?
**A.** inactive

**Q.** And the Potency [4]?
**A.** inactive

**Q.** What about the Potency [5] of the same compound?
**A.** inactive

**Q.** And the Potency [6]?
**A.** inactive

**Q.** And the Potency [7]?
**A.** inactive
